Insulin prom inh: TRM-6 insulin promoter activity inhibition | TRM-6 cells (human fetal islet line), insulin promoter-eGFP reporter, imaging; reporter expression induced with tamoxifen | inhibition, % at 2 µM | 0.9% of 130,000 active;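 active = inhibition above the mean plus 3 SD, with well images judged a real hit on visual review, cut at about 60% in these data, passing the limit was not always enough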
ROMK mod: modulates human ROMK potassium channel activity. P48048. Tet-inducible ROMK, thallium flux fluorescence; actives lie on both sides. B-score at 10 µM. 2% of 130,000 active. AID 1918;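 active = signal ratio slope over the read window, or its plate-corrected B-score, at least 3 SD from the plate mean, either direction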;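 also: B-score of the F/F0 ratio slope over 7 to 12 s after thallium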
Target sequence (P48048 whole entry, looked up): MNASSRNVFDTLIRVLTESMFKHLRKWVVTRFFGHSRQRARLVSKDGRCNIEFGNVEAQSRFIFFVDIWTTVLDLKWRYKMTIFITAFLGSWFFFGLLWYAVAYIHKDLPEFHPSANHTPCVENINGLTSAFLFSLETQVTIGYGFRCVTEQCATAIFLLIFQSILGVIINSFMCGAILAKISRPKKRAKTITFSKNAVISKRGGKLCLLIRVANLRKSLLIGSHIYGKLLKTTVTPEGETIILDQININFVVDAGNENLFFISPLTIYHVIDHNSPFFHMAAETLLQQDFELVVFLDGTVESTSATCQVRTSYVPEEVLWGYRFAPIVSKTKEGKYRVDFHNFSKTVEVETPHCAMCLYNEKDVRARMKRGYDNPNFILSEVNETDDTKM
KCC2 mod: modulates chloride dependent transport by human KCC2; KCC2 cells, thallium flux FluoZin-2 fluorescence; Q9H2X9; B-score of Tl+ flux slope (higher = more flux/activation; lower = inhibition) at 10 µM; 2.2% of 190,000 active; AID 1456;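 active = thallium flux slope and its plate-corrected score both differing from the plate sample mean at a set confidence after two filtering rounds, in either direction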;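 also: slope of fluorescence scaled to starting intensity during 10 to 20 s after thallium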
Insulin prom up: MIN6 insulin promoter up-regulation | MIN6 insulin promoter-GFP reporter, high-content imaging; stronger effect = higher value | z-score at 5 µM | 0.3% of 190,000 active;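 active = z-score above 3 at 5 µM with at least 500 cells counted in the well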
WT yeast gro inh: growth inhibition of WT yeast, mitochondrial fusion screen. mitochondrial fusion phenotypic screen, WT strain. inhibition, % at 10 µM. 2.1% of 190,000 active. AID 1362; in the data active = inhibition above about 58%; tested in S. cerevisiae
Lmaj promast: inhibitors of Leishmania major promastigote growth; 9% of 200,000 active; inhibition, % at 10 µM; Leishmania major promastigotes, resazurin fluorescence viability; in the data active = inhibition above about 50%;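 also: promastigotes grown with compound for 44 hours at 28 °C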
* marks the source's active call; other numbers are inactive results; x = not tested or not shown. Compounds with a hit are over-represented: about 12% of the library has one in this group of screens.

SMILES | Insulin prom inh | ROMK mod | KCC2 mod | Insulin prom up | WT yeast gro inh | Lmaj promast
COc1ccc(Cn2ccnc2CO)cc1[N+](=O)[O-] | x | -0.38 | 0 | -0.64 | 2 | -4
C/C=C\C(=O)Nc1cccc(C2=NOC3(C2)C[C@H](C(N)=O)N(C(=O)[C@H]2CCC(=O)N2)C3)c1 (stereo not given in full) | x | x | 1 | 0.61 | x | x
S=C(NCCc1ccccc1)Nc1cnc2ccccc2c1 | x | -1.1 | -1.9 | 0.04 | 13 | 9
Cc1ccc(S(=O)(=O)N(CC(=O)NCCSCc2ccco2)c2cc(C)ccc2C)cc1 | -81 | x | x | x | x | 100*
CN1CCN(c2ccccc2NC(=O)c2ccc(N3CCCCC3)c([N+](=O)[O-])c2)CC1 | x | -2.2 | 1 | -1.7 | 5 | 17
CC(C)(C)C(=O)NCCN1C(=O)S/C(=C\c2ccc([N+](=O)[O-])cc2)C1=O | -1 | x | -0.62 | -0.54 | -25 | 57*
CCNc1nc(NC(C)C)nc(SCCOC(=O)c2ccccc2)n1 | 56 | -0.99 | -3.1 | -0.46 | 29 | 16
CCc1ccc(-n2c(=O)c3c(C)c(C(=O)N(C)C)sc3n(CC(=O)NCC3CCCO3)c2=O)cc1 (stereo not given) | 7 | 0.062 | 1.2 | -0.13 | -8 | -3
COc1ccccc1N1CCN(C2CCN(C(=O)COc3cccc(C)c3)CC2)CC1 | 4 | -2.3 | -0.27 | 0.06 | 4 | 56*
Cc1ccc(-c2nnc3n2N=C(c2ccccc2)CS3)cc1 | x | x | -0.47 | x | -7 | -4
C/C(=N\NC(=O)c1ccc(CN2CCOCC2)cc1)c1ccc([N+](=O)[O-])cc1 | -3 | -0.58 | -0.42 | x | -5 | 77*
CC(=O)N1CCN(CCN=CC2=C(O)CC(c3ccc(Cl)cc3)CC2=O)CC1 (stereo not given) | x | -0.00083 | 0.76 | 0.17 | 7 | -7
CC(C)CNc1cc(=O)n(C)c(=O)n1C | -50 | x | 0.73 | -0.02 | 4 | -7
O=C(Nc1ccccc1)OC1CC2CC1C1CCCC21 (stereo not given) | x | -0.15 | -1.2 | -0.23 | 80* | 2
CN1CCCc2cc(C=O)ccc21 | -397 | x | 0.11 | 2.2 | -12 | 2
CN(C)c1ccc(-n2cccc2)cc1 | x | x | -0.26 | 0.19 | x | x
COC(=O)c1c(NC(=O)c2ccc(C)cc2)sc(Cc2ccccc2)c1C | x | x | x | -0.33 | 0 | -4
O=C1CC(c2ccccc2Cl)C2=C(COC2=O)N1 (stereo not given) | 24 | x | 0.092 | 0.29 | -20 | -1
COc1ccc(Nc2ccccc2N)cc1 | x | -0.37 | 0.76 | -2.6 | 26 | 92*
N#CC1=C(N)OC2=C(C(=O)CC(c3ccco3)C2)C1c1ccc(OCc2c(F)cccc2Cl)cc1 (stereo not given) | 0 | x | -0.05 | 0.84 | 2 | 11
CC1CCCCC1NC(=O)c1cncc(Br)c1 (stereo not given) | x | x | 0.045 | -0.55 | 9 | -4
Cc1ccc(OCC(=O)N2CCC(N3CCCCCC3)CC2)cc1 | x | 0.6 | x | -0.44 | -23 | 87*
C=CCNCCCCOc1cccc(Br)c1 | x | x | 0.079 | x | -16 | 96*
COc1ccc(CCNC2CC(C)N(C)CC2C)cc1OC (stereo not given) | 60 | 0 | x | -0.39 | -5 | 69*
CCOc1cccc(CNc2ccc(O)cc2)c1OCc1ccccc1Cl | x | x | -0.0086 | 0.46 | 11 | 99*
SMILES | Insulin prom inh | ROMK mod | KCC2 mod | Insulin prom up | WT yeast gro inh | Lmaj promast
Brc1ccc(/C=N/Nc2ccc3ccccc3n2)cc1 | -45 | x | 0.58 | 0.18 | 60* | 1
Cc1c(C(=O)Nc2nnc(SCc3ccccc3Cl)s2)cccc1[N+](=O)[O-] | 4 | -0.13 | 0.055 | 0.15 | 6 | 74*
COc1cccc(-c2nc(SCC(=O)Nc3nc(-c4ccccc4)c(C)s3)[nH]c(=O)c2C#N)c1 | 53 | x | -3 | x | 1 | -7
Clc1ccc(-c2nc3cnccn3c2NC2CCCC2)cc1 | 26 | -0.61 | -0.12 | x | 68* | 7
COC(=O)C1=C(CN2CCc3ccccc32)NC(=O)NC1c1cc(C)ccc1C (stereo not given) | -8 | x | 0.97 | 2.2 | 11 | 70*
Cc1ccc(/C=N/Nc2nc3ccccc3[nH]2)s1 | x | x | -0.94 | -0.72 | 15 | 57*
COc1ccc(CC(=O)N2CCN(C(=O)c3ccco3)CC2)cc1 | 43 | x | 0.061 | 0.35 | -12 | -4
CCN(CC)S(=O)(=O)c1cc(NC(=O)C(=O)c2c(-c3ccccc3)cc3ccccn23)ccc1C | 26 | x | -0.21 | -1.3 | 12 | 91*
OC(COC(c1ccccc1)c1ccccc1)CN1CCOCC1 (stereo not given) | 24 | -0.39 | 0.29 | -0.72 | 14 | 3
CC(C)(C)NC(=O)C(=O)NNC(=O)c1ccc(C(C)(C)C)cc1 | -43 | x | 54* | -0.01 | -14 | 4
CCOC(=O)C(Cc1ccccc1)(NC(C)=O)C(=O)OCC | -4 | 0.46 | 0.32 | -0.07 | -7 | -5
COc1ccc(NC2=NC(=S)N(c3ccc(C)cc3)C23CCCCC3)cc1 | -68 | x | x | x | 7 | -5
COc1cccc(-c2nc(Oc3cccc(C)c3C)c3ccccc3n2)c1O | x | x | 0.73 | -0.18 | 3 | -3
COc1ccc(Cl)cc1Nc1nc(-c2sc(NC(=O)C(C)(C)C)nc2C)cs1 | -60 | x | -0.032 | -2.2 | 18 | 96*
N#Cc1nc(Cc2cccc3ccccc23)oc1NCCN1CCCCC1 | x | -5.6* | -4.3* | 1.5 | -19 | 65*
COCCn1c(COc2ccc(Cl)cc2)nnc1SCC(N)=O | 3 | x | 0.5 | 0.49 | -6 | 2
COc1ccc(CC(=O)Nc2ccc(N3CCOCC3)cc2)cc1S(=O)(=O)N1CCOCC1 | x | x | -0.0092 | 0.33 | x | x
O=C(NCCN1CCOCC1)c1cccc(Cl)c1 | -82 | 0.16 | 0.92 | x | 2 | -2
c1ccc(OCCCCN2CCOCC2)cc1 | x | 0.33 | 0.21 | -0.52 | -5 | 79*
COc1cccc2sc(Nc3nnc(-c4cccs4)o3)nc12 | x | x | 58* | -0.26 | 33 | 96*
CC(C)Cc1cc(CN2CCCC(CO)(Cc3cccc(Cl)c3)C2)[nH]n1 (stereo not given) | x | 0.8 | -0.65 | -0.32 | 9 | 68*
O=C(CSc1ccc2ccccc2n1)N1CCC(c2noc3ccc(F)cc23)CC1 | 72 | -0.54 | -1.3 | x | 46 | 6
Cc1ccc(S(=O)(=O)n2cc(-c3ccccc3)c(N)n2)cc1 | 36 | x | -2 | 0.34 | 7 | 9
O=C(N/N=C/c1cc(Cl)ccc1O)c1ccccc1Br | x | 0.74 | -0.99 | -2.3 | 4 | 98*
